Screens (PubChem)
Only some compounds are listed: those with a hit (about 4.7% of all), similar ones and a draw of the others.
rCAG binder: molecules binding r(CAG) RNA repeats | inhibition, % at 3 µM | 1.3% of 370,000 active | r(CAG) RNA repeat, TO-PRO-1 dye displacement fluorescence;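 active = inhibition above the plate cutoff, the mean of all test compounds on that plate plus 3 SD, cut at about 35% in these data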;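 note: higher means more dye released from RNA so lower well fluorescence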
Pemphigus Ab inh: human desmoglein-3 autoantibody binding inhibition; P32926; DSG3-coupled beads, scFv-anti-DSG3-GFP binding, flow cytometry; hits give low values; binding (percent of control), % at 10 µM; 0.48% of 310,000 active; AID 588358;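 active = binding more than 3 SD below its plate's average and above zero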;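 note: hits lower antibody fragment binding to DSG3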
Target sequence (P32926 whole entry, looked up, the tested form may be a part): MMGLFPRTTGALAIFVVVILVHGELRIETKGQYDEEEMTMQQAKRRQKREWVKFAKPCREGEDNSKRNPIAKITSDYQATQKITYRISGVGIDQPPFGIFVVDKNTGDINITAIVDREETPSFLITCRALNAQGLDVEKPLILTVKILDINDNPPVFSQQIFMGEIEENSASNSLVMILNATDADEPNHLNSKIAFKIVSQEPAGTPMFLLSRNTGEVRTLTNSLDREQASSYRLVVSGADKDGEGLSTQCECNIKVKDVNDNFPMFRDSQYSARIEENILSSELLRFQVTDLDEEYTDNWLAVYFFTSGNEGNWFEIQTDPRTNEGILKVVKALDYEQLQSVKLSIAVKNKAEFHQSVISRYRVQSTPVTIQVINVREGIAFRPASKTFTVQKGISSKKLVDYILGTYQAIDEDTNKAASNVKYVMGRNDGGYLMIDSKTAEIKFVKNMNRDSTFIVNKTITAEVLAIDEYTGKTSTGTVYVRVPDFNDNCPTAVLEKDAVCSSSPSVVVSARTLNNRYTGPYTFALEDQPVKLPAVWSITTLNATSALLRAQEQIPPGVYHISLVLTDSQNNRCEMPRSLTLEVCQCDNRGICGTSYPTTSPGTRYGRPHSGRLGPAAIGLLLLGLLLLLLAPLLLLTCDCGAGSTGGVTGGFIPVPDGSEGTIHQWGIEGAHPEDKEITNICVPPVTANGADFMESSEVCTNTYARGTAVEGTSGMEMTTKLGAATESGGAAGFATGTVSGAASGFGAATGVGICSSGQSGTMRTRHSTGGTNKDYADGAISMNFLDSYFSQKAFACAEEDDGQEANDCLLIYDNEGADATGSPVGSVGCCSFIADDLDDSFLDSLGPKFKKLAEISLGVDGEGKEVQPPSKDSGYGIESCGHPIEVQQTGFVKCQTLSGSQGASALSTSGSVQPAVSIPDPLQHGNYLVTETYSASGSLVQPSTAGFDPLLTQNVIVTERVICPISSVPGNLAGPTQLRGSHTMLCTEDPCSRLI
KLK7 zymogen act: activates the human kallikrein-7 zymogen; purified proKLK7, EDANS-DABCYL substrate fluorescence; 100% is mature enzyme control, 0% vehicle; activation, % at 7 µM; 0.9% of 370,000 active; AID 652039;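 active = activation above the mean of all tested compounds plus 3 SD, computed per campaign excluding outliers beyond control limits, cut at about 13% in these data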
MPTP inh: inhibitors of mitochondrial permeability transition pore; isolated mouse mitochondria, Ca2+ swelling absorbance, 30 min; inhibition, % at 10 µM; AID 602449; 1.4% of 360,000 active;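 active = inhibition of 50% or more, scaled per plate between neutral and stimulator controls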
ADAM17 inh: ADAM17 inhibition, QFRET primary screen | recombinant ADAM17, EDANS/DABCYL FRET peptide cleavage | inhibition, % at 6.95 µM | 0.83% of 370,000 active;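 active = inhibition above the mean of compounds lying between control limits plus 3 SD, set per campaign, cut at about 8.5% in these data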
ADAM10 inh: inhibitors of human ADAM10 | 0.62% of 370,000 active | O14672 | recombinant ADAM10, EDANS/DABCYL FRET peptide cleavage, 3 h | inhibition, % at 7 µM;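 active = inhibition above a per-campaign cutoff equal to the mean of compounds falling between control-based bounds plus 3 SD, cut at about 20% in these data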
MPTP counter: mitochondrial membrane potential, counter-screen; shares compounds with MPTP inh; AID 624504; inhibition, % at 10 µM; 78% of 5,000 active; isolated mitochondria, Rhodamine 123 fluorescence; in the data active = inhibition above about 22%
MPTP swell DR: MPTP inhibition, dose response swelling confirmation. AID 651561. isolated mitochondria swelling, absorbance. 58% of 780 active. IC50, µM. shares compounds with MPTP inh; in the data active = IC50 below about 20 µM
MPTP cs DR: active in counter-screen for permeability transition pore inhibitors. shares compounds with MPTP inh. isolated mitochondria counterscreen, fluorescence read-out. 49% of 780 active. IC50, µM. AID 651564; in the data active = IC50 below about 80 µM
Of the large screens only hits and unclear results are named; the others gave an inactive call (follow-up assays come after a bar, where shown).

CCN1C(=C(C#N)C#N)C=Cc2cc(C)ccc21	none
O=C(Nc1ncc([N+](=O)[O-])s1)c1cccc([N+](=O)[O-])c1	MPTP inh 56 | MPTP counter 79
O=C(O)c1ccc(-c2ccc(-c3ccccc3)cc2)s1	none (no result: rCAG binder, KLK7 zymogen act, ADAM17 inh, ADAM10 inh)
CCN(CC)C(=O)[C@H]1CC(CC(=O)NCc2cccc(C(F)(F)F)c2)C(=O)N2CCc3c([nH]c4ccccc34)[C@]12C (stereo partly drawn)	MPTP inh 61 | MPTP counter inactive | MPTP swell DR inactive | MPTP cs DR 63
Cc1ccc(-n2c(SCC(=O)c3ccc4c(c3)OCO4)nc3ccccc3c2=O)cc1	none (no result: Pemphigus Ab inh, MPTP inh)
O=C(NCCc1ccc(Cl)cc1)Nc1cccc(Cl)c1	MPTP inh 95 | MPTP counter 94
CCc1ccc(NC(=O)COC(=O)C2(c3ccc(Cl)cc3)CCCC2)cc1	MPTP inh 65 | MPTP counter 75
CCOc1cc2c(cc1O)C(=NO)CC1C2CCC2(C)C(O)CCC12 (stereo not drawn)	none (no result: Pemphigus Ab inh)
CC(O)CNCCCOc1cccc(Oc2ccccc2)c1 (stereo not drawn)	MPTP inh 59.9 | MPTP counter inactive | MPTP swell DR 12.9 | MPTP cs DR inactive
C=CC[n+]1c(/C=C2\C=Cc3cc(C)ccc3N2CC)ccc2ccccc21	MPTP inh 112 | MPTP counter 78
COC(=O)[C@]1(C)N[C@H](CN(C)S(=O)(=O)c2ccc(C)cc2)[C@@H]2C(=O)N(C)C(=O)[C@@H]21	none
CC(C)c1ccc(NC(=O)NCc2ccc(F)cc2)cc1	MPTP inh 61 | MPTP counter 86
CC1CCc2c(sc(NC(=O)CSc3ncn[nH]3)c2C#N)C1 (stereo not drawn)	MPTP inh 51.6 | MPTP counter 26.0
COc1cc(CNCCc2c[nH]c3ccccc23)ccc1OCc1ccccc1F	none
O=C(NCc1ccccc1)[C@H]1CCCN1C(=O)[C@H]1CCCN1C(=O)c1ccc(F)cc1	none (no result: Pemphigus Ab inh, MPTP inh)
COc1ccc(-c2cc(C(=O)NCCN3CCOCC3)c3ccccc3n2)cc1OC	Pemphigus Ab inh inconclusive
Cc1ccc(O)c(-c2cc(C(F)(F)F)[nH]n2)c1	MPTP inh 63 | MPTP counter 67
COc1ccc(OC)c(NC(=O)c2cc(-c3cc(Cl)ccc3O)n[nH]2)c1	MPTP inh 85 | MPTP counter 61
CN(C(=O)c1ccccc1F)C(c1ccccc1)c1ccccc1	none
Cc1cc(C)n(CC(=O)NNC(=O)c2ccc(NC(=O)CC#N)cc2)n1	none
CCN(CC)C(=O)c1oc2ccc(S(=O)(=O)N3CCCCCC3)cc2c1C	none
COc1cc2cc(Oc3ccc4ccc(=O)oc4c3)c(=O)oc2cc1OC(C)=O	none
CC(C)CCN(C)C1CCN(C(=O)Nc2ccc(Cl)cc2)CC1	none (no result: Pemphigus Ab inh, MPTP inh)
COCCN1C(=O)C(=O)/C(=C(/O)c2ccc(S(=O)(=O)N3CCCCC3)cc2)C1c1ccc(O)c(OC)c1 (stereo not drawn)	none
COc1ccccc1CN1CC(C(=O)NCC2(O)CCCCC2)CCC1=O (stereo not drawn)	none
CCN1/C(=C/c2ccc3cc(C)ccc3[n+]2CC)Sc2ccc3sccc3c21	MPTP inh 80.4 (no result: rCAG binder, KLK7 zymogen act, ADAM17 inh, ADAM10 inh) | MPTP counter 87.0
O=C(CSc1ncnc2c1cnn2-c1ccccc1)Nc1ccccc1	MPTP inh 79.7 | MPTP counter 42.8
Cn1nc([N+](=O)[O-])c2c(-c3nc4ccccc4s3)c(N)n(C3CCCCC3)c2c1=O	MPTP inh 72 | MPTP counter inactive | MPTP swell DR inactive | MPTP cs DR 43
O=C(Nc1ncc(S(=O)(=O)c2ccc([N+](=O)[O-])cc2)s1)c1cccnc1	none
Fc1ccccc1CNc1ncnc2sccc12	none
COc1ccc(NC(=O)NCCCN2CCN(c3cc(C)ccc3C)CC2)cc1	MPTP inh 82.5 | MPTP counter inactive | MPTP swell DR 15.4 | MPTP cs DR 39.4
NS(=O)(=O)c1ccc(Sc2nc3ccccc3s2)c([N+](=O)[O-])c1	MPTP inh 59.6 | MPTP counter 43.0
Cc1ccc(Oc2cccc3c2S(=O)(=O)N([C@H](C)c2ccccc2)C[C@@H](COCc2ccccc2)O3)cc1	none (no result: Pemphigus Ab inh, MPTP inh)
Cc1ccc(S(=O)(=O)N(C)C[C@@H]2OCCCC[C@@H](C)Oc3ccc(NS(=O)(=O)c4c(C)noc4C)cc3C(=O)N([C@H](C)CO)C[C@@H]2C)cc1	none (no result: Pemphigus Ab inh)
Cc1cccc(OCCC(=O)Nc2ccc(F)c(Cl)c2)c1	MPTP inh 78 | MPTP counter 79
COc1cnn(C(C)(C)C)c(=O)c1Cl	none
COCCN(Cc1ccc(C)cc1)C(=O)[C@H]1O[C@@H](n2cnc(C(N)=O)n2)[C@H](O)[C@@H]1O	none (no result: Pemphigus Ab inh, MPTP inh)
O=[N+]([O-])c1ccc(O)c(/C=N\N=C2c3ccccc3-c3ccccc32)c1	MPTP inh 104.5 | MPTP counter 92.9
CN(Cc1ccco1)C(=O)CN1C(=O)NC(c2ccccc2)(c2ccccc2)C1=O	none
CC1CCN(S(=O)(=O)c2ccc(C(=O)Nc3ncccc3O)cc2)CC1	none (no result: Pemphigus Ab inh)
COc1ccccc1NC(=O)c1ccc(C)c(S(=O)(=O)N2CCCCC2)c1	none
Cc1sc2ncnc(N3CCN(S(=O)(=O)c4ccccc4)CC3)c2c1C	MPTP inh 94 (no result: rCAG binder, KLK7 zymogen act, ADAM17 inh, ADAM10 inh) | MPTP counter 89
C=C(C)CSc1cc(C)c(C#N)c2nc3ccccc3n12	MPTP inh 53.9 | MPTP counter 56.4
c1ccc(-c2nc3ccccc3nc2-c2ccc(CN3CCC4(CC3)CNc3ccccc34)cc2)cc1	none (no result: Pemphigus Ab inh, MPTP inh)
C=CC[C@]1(c2ccccc2)C(=O)N2C[C@H]3CON(C)[C@H]3C[C@H]2c2ccccc21	none (no result: Pemphigus Ab inh, MPTP inh)
O=C(/C=C(\Nc1ccc(Cl)c(C(F)(F)F)c1)c1ccccc1)c1ccccc1	none (no result: Pemphigus Ab inh, MPTP inh)
CC(C)CCNC(=O)c1cc(-c2cccs2)nc2ccccc12	none
OCCNCc1cc(Br)ccc1OCc1ccc(Cl)cc1Cl	MPTP inh 82 | MPTP counter 20
CCOc1cccc(CNCCO)c1OCc1ccc(Cl)cc1Cl	MPTP inh 94 | MPTP counter inactive | MPTP swell DR 4.5 | MPTP cs DR 20
COc1ccc(-n2c(SCC(=O)Nc3ccc(OCc4ccccc4)cc3)nnc2-c2ccc(C)cc2)cc1	none (no result: Pemphigus Ab inh, MPTP inh)
CC(=O)CCS(=O)(=O)c1ccc(Oc2ccc(S(=O)(=O)CCC(C)=O)cc2)cc1	MPTP inh 58 | MPTP counter inactive | MPTP swell DR inactive | MPTP cs DR 59
COc1ccccc1CNc1nc(NC(C)C)nc2cc(-c3ccccc3)sc12	MPTP inh 75 (no result: Pemphigus Ab inh) | MPTP counter 101
C[C@H]1CCCN1c1ccc2c(c1)OCCCN(C1CC1)S2(=O)=O	none (no result: Pemphigus Ab inh, MPTP inh)
O=C(NCCCNc1ccc(C(F)(F)F)cc1[N+](=O)[O-])c1ccc(Cl)cc1	MPTP inh 57.9 | MPTP counter 73.9
